Drawing on PubChem BioAssay, this text covers composite z-score and z-score for 5 compounds.

A short description of test [1]: small molecules captured by biotinylated probe aFSTL3 – biochemical, small-molecule microarray, fluorescence 635/667, stem cell growth factor project, primary screen (AID 1064).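 Further: measures binding of the biotinylated anti-FSTL3 antibody to printed compounds.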 The settings on record: higher = more signal.
The nature of test [2]: binders from COS7 lysate, DM2A8 probe, primary screen, torsin A project, cell lysate, small-molecule microarray, fluorescence 635/667 (AID 1065). Particulars: higher = more signal, COS7 lysate expressing mutant human TOR1A.
Test [3] is described as follows: small molecules captured by biotinylated probe aFGF2 – biochemical, small-molecule microarray, fluorescence 635/667, stem cell growth factor project, primary screen (AID 1067).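 Further: measures binding of biotinylated aFGF2 protein to printed compounds on slides; z-score merges feature fluorescence and signal-to-noise across triplicate slides.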 Particulars: higher = more signal.
Test [4] in a line: small molecules captured by biotinylated probe aFGF10 – biochemical, small-molecule microarray, fluorescence 635/667, stem cell growth factor project, primary screen (AID 1071).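 Further: score merges 667 nm spot intensity and signal to noise from triplicate slides.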 The settings on record: higher = more signal.
Test [5] addresses Neurogenic locus notch homolog protein 2 (Homo sapiens) (UniProt Q04721). Put plainly: small molecules binding Notch2 protein – biochemical, small-molecule microarray, 635 nm fluorescence, stem cell growth factors, primary screen (AID 1073). The settings on record: higher = more signal.
The target in test [6] is Pro-neuregulin-1, membrane-bound isoform (Homo sapiens) (UniProt Q02297). The test is described as follows: small molecules binding neuregulin-1 protein – biochemical, small-molecule microarray, fluorescence 635/667, psychiatric disease protein project, primary screen (AID 1075).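 Further: score combines 667 nm spot fluorescence with signal to noise.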 The settings on record: NRG1 binding, 635 nm fluorescence, higher = more signal.
Pro-neuregulin-1, membrane-bound isoform (Homo sapiens), sequence (Q02297 whole entry, looked up, the tested form may be a part, canonical isoform): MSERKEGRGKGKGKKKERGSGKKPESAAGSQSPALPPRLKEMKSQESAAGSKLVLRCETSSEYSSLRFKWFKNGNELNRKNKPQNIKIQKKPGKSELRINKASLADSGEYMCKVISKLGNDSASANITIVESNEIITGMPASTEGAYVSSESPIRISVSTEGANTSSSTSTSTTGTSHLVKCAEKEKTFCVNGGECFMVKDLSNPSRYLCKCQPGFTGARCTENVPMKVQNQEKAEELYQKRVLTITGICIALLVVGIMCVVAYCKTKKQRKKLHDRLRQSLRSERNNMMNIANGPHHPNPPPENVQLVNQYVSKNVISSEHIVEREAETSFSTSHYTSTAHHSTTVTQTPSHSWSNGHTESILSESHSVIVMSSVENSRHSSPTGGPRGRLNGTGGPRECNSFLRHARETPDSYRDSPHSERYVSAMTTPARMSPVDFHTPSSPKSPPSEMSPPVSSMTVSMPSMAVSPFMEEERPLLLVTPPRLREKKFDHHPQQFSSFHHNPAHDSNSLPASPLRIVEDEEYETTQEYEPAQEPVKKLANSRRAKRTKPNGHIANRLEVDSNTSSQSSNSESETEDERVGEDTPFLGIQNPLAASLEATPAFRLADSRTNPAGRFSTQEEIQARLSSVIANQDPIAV
In test [7] the test system is Neuregulin-1 EGF-like domain. The test is described as follows: small molecules binding NRG1 EGF domain – biochemical, small-molecule microarray, 635 nm fluorescence, primary screen (AID 1081).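 Further: binding of the protein to compounds printed on small-molecule microarray slides.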 Particulars: higher = more signal.
Test [8] is described as follows: FRG1 expression reporter modulators in myotubes – cell-based, C2C12 myotubes, firefly/Renilla luciferase, luminescence, FRG1 inhibition for FSHD, primary screen (AID 1084). Particulars: FRG1 promoter luciferase, higher = more signal, called active from +8 up or from −8 down.
Test [9] in a line: small molecules captured by biotinylated probe aFST – biochemical, small-molecule microarray, fluorescence 635/667, stem cell growth factor project, primary screen (AID 1086).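 Further: score merges 667 nm fluorescence with signal-to-noise of each printed compound spot.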 Particulars: higher = more signal.
A short description of test [10]: binders of probe aHhip on microarray, primary screen, stem cell growth factor project, biochemical, small-molecule microarray, fluorescence 635/667 (AID 1087).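 Further: score merges spot fluorescence at 667nm with spot signal to noise ratio.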 The settings on record: higher = more signal.
The test system of test [11] is PRMT1 (protein arginine N-methyltransferase 1). Put plainly: small molecules binding arginine methyltransferase PRMT1 – biochemical, small-molecule microarray, 635 nm fluorescence, primary screen (AID 1088).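 Further: binding of Prmt1 protein to compounds spotted on small-molecule microarray slides.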 Particulars: higher = more signal.
The nature of test [12]: growth effects on S. cerevisiae YJM789 – YJM789 clinical isolate, OD600, 24 h, basal, primary screen (AID 1089).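 Further: growth of clinical yeast isolate S. cerevisiae YJM 789 seeded 1000 cells per well; test concentration not given here.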 The settings on record: higher = more signal, called active from +8 up or from −8 down.
A short description of test [13]: S. pombe growth modifiers, basal conditions – strain 972, OD600, 24 h, no modulator, primary screen (AID 1090).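 Further: basal condition with compound alone and no growth modifier present; test concentration not given here.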 The settings on record: S. pombe 972 growth, higher = more signal, called active from +8 up or from −8 down.
Test [14] is described as follows: budding yeast growth modifiers under rapamycin – strain BY4716, OD600, 96 h, primary screen (AID 1091). Further: test concentration not given here. Particulars: S. cerevisiae BY4716 + rapamycin, higher = more signal, called active from +8 up or from −8 down.
The target in test [15] is Torsin-1A-interacting protein 2 (Homo sapiens) (UniProt Q8NFQ8). The test is described as follows: small molecules binding lysate-expressed LULL1 – cell lysate, human LULL1 lysate, 635/667 nm fluorescence, primary screen (AID 1092).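 Further: probe is lysate of COS7 cells overexpressing human LULL1; score merges per-feature 667 nm fluorescence with signal-to-noise.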 The settings on record: small-molecule microarray, hLULL1 lysate binding, 635 nm fluorescence; higher = more signal.
Torsin-1A-interacting protein 2 (Homo sapiens), sequence (Q8NFQ8 whole entry, looked up): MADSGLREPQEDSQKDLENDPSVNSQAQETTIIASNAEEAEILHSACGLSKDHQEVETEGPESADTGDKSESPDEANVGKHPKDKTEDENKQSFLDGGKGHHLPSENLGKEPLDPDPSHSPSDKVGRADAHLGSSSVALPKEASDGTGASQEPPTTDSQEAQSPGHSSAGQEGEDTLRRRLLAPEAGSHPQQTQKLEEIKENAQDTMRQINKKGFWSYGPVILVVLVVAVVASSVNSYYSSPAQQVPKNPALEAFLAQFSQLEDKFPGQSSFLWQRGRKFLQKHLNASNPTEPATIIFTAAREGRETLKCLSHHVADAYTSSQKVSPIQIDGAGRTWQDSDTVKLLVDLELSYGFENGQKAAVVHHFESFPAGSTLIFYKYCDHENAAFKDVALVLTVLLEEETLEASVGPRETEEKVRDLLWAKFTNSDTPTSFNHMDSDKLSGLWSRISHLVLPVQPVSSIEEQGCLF
Test [16] can be described thus: optical density change of DRC41 E. coli – strain DRC41, OD650, 24 h, E. coli filamentation project, primary screen (AID 1093).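 Further: MC1000 strain lacking acrAB efflux and sulA so SOS filamentation is blocked; test concentration not given here.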 The settings on record: E. coli DRC41 growth, higher = more signal, called active from +8 up or from −8 down.
A short description of test [17]: probe aLefty2 binding to arrayed compounds – biochemical, biotinylated probe, 635/667 nm fluorescence, primary screen (AID 1094).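 Further: score merges spot fluorescence near 667 nm with spot signal-to-noise ratio.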 Particulars: small-molecule microarray, higher = more signal.
In test [18] the test system is Noggin (protein binding on small-molecule microarray). The test is described as follows: small molecules binding Noggin protein – biochemical, 635/667 nm fluorescence, primary screen (AID 1095).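 Further: score merges 667 nm feature fluorescence with signal to noise over triplicate slides.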 Particulars: 635 nm fluorescence, higher = more signal.
Test [19] has as its target Neurogenic locus notch homolog protein 3 (Homo sapiens) (UniProt Q9UM47). Put plainly: small molecules binding NOTCH3 protein – biochemical, 635/667 nm fluorescence, primary screen (AID 1096). Particulars: small-molecule microarray, 635 nm fluorescence, higher = more signal.
A short description of test [20]: probe aEGFR binding to arrayed compounds – biochemical, biotinylated probe, 635/667 nm fluorescence, primary screen (AID 1097).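 Further: probe is a biotinylated anti-EGFR antibody binding compounds printed on slides; score combines fluorescence near 667 nm and signal to noise of each spot.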 The settings on record: small-molecule microarray, higher = more signal.

Molecules are shown by their SMILES. Activity calls are given as the source filed them.

Neurogenic locus notch homolog protein 2 (Homo sapiens), sequence (Q04721 whole entry, looked up, canonical isoform): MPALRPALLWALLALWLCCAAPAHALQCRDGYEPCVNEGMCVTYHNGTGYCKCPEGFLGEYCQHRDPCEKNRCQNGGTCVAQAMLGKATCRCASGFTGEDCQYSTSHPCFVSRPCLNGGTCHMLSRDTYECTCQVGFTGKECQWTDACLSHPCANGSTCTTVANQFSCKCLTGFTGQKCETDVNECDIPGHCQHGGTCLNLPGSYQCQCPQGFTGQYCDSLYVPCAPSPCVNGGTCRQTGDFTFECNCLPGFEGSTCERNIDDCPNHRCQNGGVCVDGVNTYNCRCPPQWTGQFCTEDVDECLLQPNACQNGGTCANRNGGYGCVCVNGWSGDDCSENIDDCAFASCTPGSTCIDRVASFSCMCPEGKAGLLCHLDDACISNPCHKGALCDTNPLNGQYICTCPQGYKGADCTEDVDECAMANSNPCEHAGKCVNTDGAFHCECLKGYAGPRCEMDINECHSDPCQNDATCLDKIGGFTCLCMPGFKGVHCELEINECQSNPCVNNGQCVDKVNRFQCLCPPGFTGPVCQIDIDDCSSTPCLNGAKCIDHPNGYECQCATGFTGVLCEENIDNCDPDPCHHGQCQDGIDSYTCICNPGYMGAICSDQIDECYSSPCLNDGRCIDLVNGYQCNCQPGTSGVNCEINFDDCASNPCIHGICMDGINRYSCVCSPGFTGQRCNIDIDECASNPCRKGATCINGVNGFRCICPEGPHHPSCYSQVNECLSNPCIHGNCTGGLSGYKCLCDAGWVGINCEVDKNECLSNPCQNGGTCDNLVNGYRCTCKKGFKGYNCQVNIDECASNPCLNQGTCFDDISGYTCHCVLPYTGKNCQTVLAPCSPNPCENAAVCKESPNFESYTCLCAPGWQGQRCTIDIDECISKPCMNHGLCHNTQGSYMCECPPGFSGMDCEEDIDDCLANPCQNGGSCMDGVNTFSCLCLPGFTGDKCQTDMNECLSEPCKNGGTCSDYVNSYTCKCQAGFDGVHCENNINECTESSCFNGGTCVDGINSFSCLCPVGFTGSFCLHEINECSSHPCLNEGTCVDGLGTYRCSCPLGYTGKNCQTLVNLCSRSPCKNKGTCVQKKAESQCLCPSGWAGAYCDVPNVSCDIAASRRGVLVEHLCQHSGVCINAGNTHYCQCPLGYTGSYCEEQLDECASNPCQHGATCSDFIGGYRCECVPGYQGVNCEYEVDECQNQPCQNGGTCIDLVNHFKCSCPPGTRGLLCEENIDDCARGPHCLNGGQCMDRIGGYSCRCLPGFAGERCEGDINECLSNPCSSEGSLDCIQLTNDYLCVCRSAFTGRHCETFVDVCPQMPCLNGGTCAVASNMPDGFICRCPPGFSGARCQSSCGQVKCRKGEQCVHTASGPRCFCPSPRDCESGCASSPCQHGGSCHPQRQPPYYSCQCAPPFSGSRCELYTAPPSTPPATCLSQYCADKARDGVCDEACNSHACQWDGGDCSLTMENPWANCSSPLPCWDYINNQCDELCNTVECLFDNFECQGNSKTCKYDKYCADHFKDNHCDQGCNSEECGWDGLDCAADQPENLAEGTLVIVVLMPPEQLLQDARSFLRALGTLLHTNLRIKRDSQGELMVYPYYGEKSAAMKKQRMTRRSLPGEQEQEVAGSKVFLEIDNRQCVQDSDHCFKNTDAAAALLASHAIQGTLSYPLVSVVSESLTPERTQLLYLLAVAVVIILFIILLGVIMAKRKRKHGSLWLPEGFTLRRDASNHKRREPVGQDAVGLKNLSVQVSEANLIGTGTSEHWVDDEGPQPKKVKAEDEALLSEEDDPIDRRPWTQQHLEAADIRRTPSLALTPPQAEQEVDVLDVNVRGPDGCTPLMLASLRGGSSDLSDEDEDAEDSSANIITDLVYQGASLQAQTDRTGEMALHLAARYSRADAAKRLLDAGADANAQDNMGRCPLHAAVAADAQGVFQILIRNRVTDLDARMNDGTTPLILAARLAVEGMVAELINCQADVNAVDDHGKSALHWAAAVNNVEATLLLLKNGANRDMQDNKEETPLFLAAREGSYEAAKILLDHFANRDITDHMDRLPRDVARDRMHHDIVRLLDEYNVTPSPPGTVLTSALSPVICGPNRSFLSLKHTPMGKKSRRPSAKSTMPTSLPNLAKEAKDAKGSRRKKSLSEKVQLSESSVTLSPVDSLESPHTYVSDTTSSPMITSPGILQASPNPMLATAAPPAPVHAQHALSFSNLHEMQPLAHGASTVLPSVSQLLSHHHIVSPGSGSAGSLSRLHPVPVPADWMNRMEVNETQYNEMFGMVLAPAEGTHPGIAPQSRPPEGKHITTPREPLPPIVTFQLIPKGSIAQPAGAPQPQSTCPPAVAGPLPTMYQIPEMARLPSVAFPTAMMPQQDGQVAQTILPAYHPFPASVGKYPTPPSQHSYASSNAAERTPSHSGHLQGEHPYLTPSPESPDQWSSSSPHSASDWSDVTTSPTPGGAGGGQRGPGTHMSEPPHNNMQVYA

Regarding `COC(=O)[C@@]1(Cc2ccccc2)[C@@H]2[C@@H](CC(=O)[C@H]2CC(=O)C(=O)N(C)C)CN1C(=O)c1ccccc1`, the composite z-score in [1] was 0.186; in [2], -1; in test [3], -0.169; in test [4], 0.281; in test [5], 1.19; in [6], 1.89. Also, the composite z-score in [7] was 1.21; in test [9], 0.319; in test [10], -0.0994; in test [11], -0.476; in test [15] it was 3.34; in test [17] it was -0.0221. In addition, the composite z-score was -0.505 in test [18], -0.18 in [19] and 0.142 in [20]. Besides, the z-score is 1.1 (inactive) in [8]; 1.02 (inactive) in [12]; 1.29 (inactive) in [13]; 0.633 (inactive) in [14]; -0.2 (inactive) in [16].
Regarding `CN1C(=O)[C@]2(CCS(=O)(=O)c3ccccc3)N=C(c3ccc(OCCCO)cc3)O[C@@H]2c2ccccc21`, the composite z-score in test [1] was 0.511; in [2], 0.485; in [3], -0.0984; in test [4], 0.255; in test [5] it was 0.768; in test [6], 1.75. Also, the composite z-score was 1.41 in test [7]; 0.135 in [9]; 0.238 in [10]; 1.54 in test [11]; 3.41 in test [15]; -0.0271 in [17]. Besides, the composite z-score in test [18] is 0.804; in [19], 1.12; in [20], -0.168. Also, the z-score in test [8] was -0.34 (inactive); in test [12], 0.921 (inactive); in test [13], -0.895 (inactive); in [14], 3.62 (inactive); in [16] it was -0.532 (inactive).
Turning to `CC[C@H](C)C(=O)O[C@H]1CC[C@]2(C)C3=C(CCC2C1(C)C)[C@]1(C)CC[C@H]([C@H](C)CCCC(C)C)[C@@]1(C)CC3` (stereo not given in full), the composite z-score in test [1] was -0.598; in [2], 0.191; in test [3], -0.0691; in test [4], 0.332; in test [5] it was 0.414; in test [6], 0.0345. Further, the composite z-score is 0.966 in [7]; 0.0889 in [9]; 0.315 in test [10]; 0.0683 in test [11]; 0.125 in test [15]; -0.108 in test [17]. For the same compound, the composite z-score in [18] is 0.296; in test [19] it was 0.854; in test [20], -0.0431. Also, the z-score in test [8] is 0.169 (inactive); in test [12], 0.737 (inactive); in test [13] it was 0.14 (inactive); in test [14] it was 0.17 (inactive); in test [16], 2.24 (inactive).
As for `COC(=O)C1=CC(CCCO)=CC(C2CC2)N(Cc2cccc(OC(F)(F)F)c2)C=C1C(=O)OC` (stereo not given), the composite z-score was -0.207 in [1]; -0.166 in test [2]; -0.0265 in [3]; 0.216 in test [4]; 0.515 in [5]; 1.14 in [6]. Moreover, the composite z-score is 1.25 in [7]; 0.497 in [9]; -0.0645 in test [10]; 1.13 in test [11]; 2.82 in test [15]; 0.0386 in test [17]. The composite z-score was -0.273 in [18], 0.749 in [19] and -0.0353 in test [20]. Besides, the z-score in [8] is 0.503 (inactive); in [12], -2.46 (inactive); in test [13], -1.06 (inactive); in test [14], -2.24 (inactive); in test [16] it was -2.57 (inactive).
`O=C(NCC(F)(F)F)[C@@H]1c2ccccc2C(=O)N(CC23CC4CC(CC(C4)C2)C3)[C@H]1c1ccc(CO)cc1`: the composite z-score was -0.473 in [1]; 0.371 in test [2]; -0.0549 in test [3]; 0.353 in [4]; 0.958 in [5]; 0.553 in [6]. The composite z-score in [7] is 1.21; in test [9], 0.195; in [10], -0.0776; in test [11] it was 1.54; in test [15] it was 1.81; in [17] it was -0.129. Further, the composite z-score is 1.14 in test [18], 1.1 in test [19] and -0.0902 in [20]. Also, the z-score in test [8] is -3.95 (inactive); in [12], -3.48 (inactive); in test [13], -1.94 (inactive); in [14] it was -1.47 (inactive); in test [16] it was 1.37 (inactive).
